Experimental findings from PubChem BioAssay (NCATS) are described below.

The structures appear in SMILES notation. Results filed as inconclusive are left out. More than one record can exist for a structure, and the calls need not agree. The source made the active and inactive calls. Unless noted, calls come from the whole dose curve; as a rule, active = well fitted curve in the direction sought with a large enough effect; inconclusive = small, poorly fitted or top-dose-only effect, or another doubt; inactive = no such curve, though single readings can be large; an effect the other way counts as inactive or inconclusive.

The target of assay [1] is Transient receptor potential cation channel subfamily V member 1 (Homo sapiens) (UniProt Q8NER1). As to the kind of experiment: HTS Assay for Compounds that Act as Enhancers of the Vanilloid Receptor 1 (AID 488979). Note: 0% is about no effect. Summed up: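 TRPV1 cells loaded with Fluo-8 calcium dye; compound added and Ca2+ signal (ex 480/em 520 nm) followed 3 min, then capsaicin at EC20 added and read 2 more min to detect enhancement.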
Sequence of Transient receptor potential cation channel subfamily V member 1 (Homo sapiens) (Q8NER1 whole entry, looked up): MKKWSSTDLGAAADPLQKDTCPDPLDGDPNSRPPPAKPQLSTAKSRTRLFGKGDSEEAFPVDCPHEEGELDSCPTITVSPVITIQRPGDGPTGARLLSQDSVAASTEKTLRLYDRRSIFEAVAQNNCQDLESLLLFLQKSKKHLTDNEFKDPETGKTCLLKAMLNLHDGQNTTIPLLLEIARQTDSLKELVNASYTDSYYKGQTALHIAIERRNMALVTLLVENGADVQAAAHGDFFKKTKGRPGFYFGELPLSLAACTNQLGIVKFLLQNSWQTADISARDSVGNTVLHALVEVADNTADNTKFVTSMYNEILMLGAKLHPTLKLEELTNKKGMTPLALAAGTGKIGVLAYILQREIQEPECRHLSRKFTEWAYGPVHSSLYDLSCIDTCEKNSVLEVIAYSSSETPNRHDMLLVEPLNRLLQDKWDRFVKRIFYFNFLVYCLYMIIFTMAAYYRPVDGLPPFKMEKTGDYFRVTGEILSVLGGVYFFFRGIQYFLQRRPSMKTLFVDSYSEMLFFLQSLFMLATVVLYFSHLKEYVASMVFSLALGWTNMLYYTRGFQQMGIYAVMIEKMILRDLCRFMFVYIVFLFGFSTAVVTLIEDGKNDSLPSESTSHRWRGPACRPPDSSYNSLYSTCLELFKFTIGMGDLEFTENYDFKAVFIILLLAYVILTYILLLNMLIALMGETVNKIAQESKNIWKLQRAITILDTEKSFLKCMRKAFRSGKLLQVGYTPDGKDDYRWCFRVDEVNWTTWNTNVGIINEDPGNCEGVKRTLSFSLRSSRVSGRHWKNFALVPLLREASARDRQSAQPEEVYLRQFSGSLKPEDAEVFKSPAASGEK

Assay [2] has as its target D(1A) dopamine receptor (Homo sapiens) (UniProt P21728). The experiment in a line: HTS Assay for Allosteric Agonists of the Human D1 Dopamine Receptor: Primary Screen for Agonists (AID 488981). For activation: 0% is about no effect. Note: potency is the fitted concentration of half-maximal effect. The gist of the method: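 Tetracycline-induced HEK293 Trex D1 cells with forced coupling to calcium, loaded with no-wash calcium dye; kinetic fluorescence read 180 s after compound addition for agonism, then a further 180 s after an EC20 dopamine challenge for potentiation.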

Assay [3] concerns the target Tyrosyl-DNA phosphodiesterase 1 (Homo sapiens) (UniProt Q9NUW8). The experiment in a line: Confirmation Assay for Inhibitors of Tyrosyl-DNA Phosphodiesterase (TDP1) (AID 489007). Note: potency is the fitted concentration of half-maximal effect; nearly all actives have a fitted effect of over 40% in size. The following applies: recombinant human TDP1 enzymatic activity, dose-response. Summed up: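 Loss of AlphaScreen signal reports Tdp1 cleavage of a dual-labelled DNA substrate. Conditions: 1 nM E. coli-derived enzyme, 15 nM substrate, 15 min compound preincubation, 5 min reaction, 10 min bead incubation, all at room temperature.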

A short description of assay [4]: Validation screen for small molecules that induce genotoxicity in human embryonic kidney (HEK293T) cells expressing luciferase-tagged ELG1 (AID 493106). Note: 0% is about no effect. The gist of the method:
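In this validation screen, increased ELG1-luciferase signal flags compounds causing genetic stress. HEK293T reporter cells are treated 16 hr (37 °C, 5% CO2), developed with ONE-Glo for 30 min at room temperature, and imaged on a CCD-based reader.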

The target in assay [5] is ATPase family AAA domain-containing protein 5 (Homo sapiens) (UniProt Q96QE3). As to the kind of experiment: Validation screen for small molecules that inhibit ELG1-dependent DNA repair in human embryonic kidney (HEK293T) cells expressing luciferase-tagged ELG1 (AID 493107).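 Note: cells co-treated with the DNA-damaging agent 5-fluorouridine alongside compound; series mostly up to about 46 µM; % is set by controls: 0 for no effect and ±100 for the full control effect; inhibitors lower the ELG1-luciferase luminescence signal; nearly all actives have a fitted effect of over 70% in size.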 Summed up:
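Compounds reducing 5-fluorouridine-driven ELG1-luciferase signal in HEK293T cells were scored; exposure lasted 16 hr at 37 °C with luminescence detected via ONE-Glo.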

A short description of assay [6]: Nrf2 qHTS screen for inhibitors: Validation (AID 493153; active = well fitted inhibition curve with a large enough effect in the main read-out, with a control signal flat, not every such curve was filed as active;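 for activity change, negative = inhibition: A549 cells with ARE-driven firefly luciferase reporter reporting Nrf2 activity; series mostly up to about 46 µM; % of control where 0% means no effect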). The settings on record: viability change: measured here: cytotoxicity max response. The gist of the method:
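In this counterscreened reporter format, each well gives two signals: CellTiter-Fluor fluorescence for cytotoxicity and ARE-luciferase luminescence for Nrf2 function. A549 ARE_Fluc cells in 5% FBS OPTI-MEM were exposed to compound titrations for 18-24 h.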

Assay [7] is described as follows: qHTS for Inhibitors of Cell Surface uPA Generation: Validation Assay (AID 493164).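 Note: RAW 264.7 macrophage cells exposed to compound for 18 h; 0% is about no effect.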 Summed up:
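Compounds are titrated over seven points (2.45 nM–38.3 uM final) onto pre-plated RAW 264.7 cells and incubated for 18 h. Retained intracellular ATP, measured with ATP-Lite, indicates blocked lethal factor entry.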

Assay [8] deals with Galactokinase (Homo sapiens) (UniProt P51570). As to the kind of experiment: qHTS Validation Assay for Inhibitors of Human Galactokinase (GALK) (AID 493189). Note: 0% is about no effect. The gist of the method:
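5 nM GALK / 100 uM galactose / 35 uM ATP, 20 mM HEPES pH8.0, 5 mM MgCl2, 60 mM NaCl, 1 mM DTT, 0.01% BSA (final). RT 1 h; Kinase-Glo Plus luminescence.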

Assay [9] in a line: Validation screen for small molecules that induce DNA re-replication in SW480 colon adenocarcinoma cells (AID 504364). Note: 0% is about no effect. Summed up:
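Hoechst-stained SW480 nuclei, imaged at 405 nm excitation after 48 hr compound exposure, were counted for elevated DNA content as the re-replication signal.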

Assay [10] deals with phosphoglycerate mutase (Leishmania major) (UniProt Q4Q090). As to the kind of experiment: qHTS Validation Assay to Find Inhibitors of Phosphoglycerate Mutase (AID 504548). Note: series mostly up to about 58 µM; % is set by controls: 0 for no effect and ±100 for the full control effect. Summed up: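 Lm PGAM 1.25nM final; 100 mM TEA pH 7.6, 5 mM MgCl2, 0.01% Tween-20; 45 min RT; Kinase-GloPlus, 10 min; end-point luminescence. Enzyme-free wells as negative controls.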
Sequence of phosphoglycerate mutase (Leishmania major) (Q4Q090 1-553): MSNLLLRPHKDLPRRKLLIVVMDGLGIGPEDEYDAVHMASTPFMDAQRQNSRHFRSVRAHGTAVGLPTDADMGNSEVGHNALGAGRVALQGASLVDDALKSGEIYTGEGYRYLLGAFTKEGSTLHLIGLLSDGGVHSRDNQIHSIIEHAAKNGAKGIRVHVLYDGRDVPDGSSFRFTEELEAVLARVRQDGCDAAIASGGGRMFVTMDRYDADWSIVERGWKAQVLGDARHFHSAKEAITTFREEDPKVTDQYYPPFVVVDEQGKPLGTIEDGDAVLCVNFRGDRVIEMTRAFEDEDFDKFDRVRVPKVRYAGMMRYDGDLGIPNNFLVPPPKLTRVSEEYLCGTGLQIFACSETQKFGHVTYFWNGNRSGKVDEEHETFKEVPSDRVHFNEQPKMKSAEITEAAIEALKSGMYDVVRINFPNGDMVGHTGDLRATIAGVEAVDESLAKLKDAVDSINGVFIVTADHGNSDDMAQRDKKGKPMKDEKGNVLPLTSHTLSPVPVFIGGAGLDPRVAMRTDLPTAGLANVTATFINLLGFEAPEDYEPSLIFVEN
Assay [11] deals with Ubiquitin carboxyl-terminal hydrolase 1 (Homo sapiens) (UniProt O94782). The experiment in a line: Inhibitors of USP1/UAF1: Pilot qHTS (AID 504865).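 For activity change, negative = inhibition: rhodamine fluorescence freed from ubiquitin-rhodamine substrate followed over time; top concentration of the series differs between compounds; % is set by controls: 0 for no effect and ±100 for the full control effect.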 Note: nearly all actives have a fitted effect of over 35% in size. Note: potency is the fitted concentration of half-maximal effect. The gist of the method:
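In 50mM HEPES pH 7.8 containing 0.5mM EDTA, 1mM TCEP, 0.1 mg/ml BSA and 0.01% Tween-20, 1nM USP1/UAF1 is exposed to compound for 15 min, then Ub-Rho (150nM final) is added and fluorescence is read over time.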

Assay [12] in a line: qHTS for Inhibitors of ATXN expression: Validation of Cytotoxic Assay (AID 588349). Note: % is set by controls: 0 for no effect and ±100 for the full control effect. The gist of the method: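 Toxicity of test compounds toward HEK293 cells is scored from cellular ATP content measured by CellTiter Glo. Cells receive titrated doses and incubate 72 hr at 37 degrees C beforehand.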
A short description of assay [13]: qHTS for Inhibitors of ATXN expression: Validation (AID 588378). Note: series mostly up to about 57 µM; % is set by controls: 0 for no effect and ±100 for the full control effect; nearly all actives have a fitted effect of over 75% in size. Summed up: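 Compounds were pinned onto attached HEK293 cells carrying an ATXN2-firefly luciferase construct and incubated 24 hrs at 37 degrees C. Each well then received a fluorescent viability reagent followed by luciferase substrate for end-point luminescence.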
Assay [14] addresses ATP-dependent 6-phosphofructokinase (Trypanosoma brucei brucei) (UniProt O15648). As to the kind of experiment: qHTS Assay to Find Inhibitors of T. brucei phosphofructokinase: hit validation (AID 492961).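 Note: luminescence reports ADP formed as PFK phosphorylates fructose-6-phosphate with ATP; series mostly up to about 51 µM; % is set by controls: 0 for no effect and ±100 for the full control effect.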 The gist of the method:
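Inhibition of parasite PFK is measured as reduced ADP formation, quantified via luciferase after ATP depletion. Assay used 0.1 mM ATP, 0.5 mM F6P, 1.25 nM enzyme, 45 min incubation.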

The target in assay [15] is Thyrotropin-releasing hormone receptor (Homo sapiens) (UniProt P34981). As to the kind of experiment: qHTS for Small Molecule Agonists and Allosteric Enhancers of Human TRH Receptor: Validation Screen for Agonists (AID 493127;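 active = calcium activation more than 3 SD above the typical response in the agonist read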;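 note: intracellular calcium rise by fluo-8 fluorescence before TRH EC20 addition; 0% is about no effect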). The following applies: TRH receptor agonist cell assay; at 2 µM; stronger effect = higher value. Summed up:
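Kinetic fluorescence assay of agonist-induced calcium release: overnight-plated TRHR cells, room-temperature fluo-8 loading, baseline then compound addition with per-second reads.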

Assay [16] addresses Peptidyl-prolyl cis-trans isomerase NIMA-interacting 1 (Homo sapiens) (UniProt Q13526). The experiment in a line: qHTS Validation Assay to Find Inhibitors of Pin1 (AID 504536; active = well fitted inhibition curve with a large enough effect in the polarisation, with a control signal flat, not every such curve was filed as active; the % refers to the polarisation;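 note: 0% = full Pin1 enzyme wells and -100% = no-enzyme wells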). Summed up:
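Fluorescence polarization competition: compounds (titration) displace HiFluor-488-labeled Pin1-1b peptide from Pin1 (0.3 uM final) in pH 7.5 HEPES buffer with DTT, 10 min at room temperature; %Activity normalized to no-enzyme wells, curves fitted.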

In assay [17] the target is Phosphoglycerate kinase, glycosomal (Trypanosoma brucei brucei) (UniProt P07378). As to the kind of experiment: qHTS Validation Assay to Find Inhibitors of Phosphoglycerate Kinase (AID 504547).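 Note: control wells lack PGK and mark full inhibition.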 Summed up:
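Compounds are pinned into the substrate/PGK mixture, and GAPDH (100nM final) is added to start the reaction by producing 1,3-BPG. After 60 minutes at room temperature, Kinase-Glo Plus is added and luminescence is measured 10 minutes later.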

Assay [18] deals with Thyrotropin receptor (Homo sapiens) (UniProt P16473). The experiment in a line: qHTS Assay for Antagonists of the Thyroid Stimulating Hormone Receptor (AID 488980). Note: series mostly up to about 58 µM; 0% is about no effect. The gist of the method:
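Readout is cAMP by HTRF competition between cellular cAMP and cAMP-d2 for a cryptate-labelled antibody. Antagonism was assessed in TSHR-transfected HEK293 cells stimulated with 4 nM TSH (EC80, final) in the presence of RO 20-1724.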

The target of assay [19] is DNA dC->dU-editing enzyme APOBEC-3G (Homo sapiens) (UniProt Q9HC16). The experiment in a line: qHTS for inhibitors of Vif-A3G interactions: Validation (AID 588379). Note: 0% is about no effect. Summed up:
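Yellow fluorescence (Ex 488, Em 500-530) of Vif-coexpressing HeLa A3G-eYFP cells, scanned by Acumen cytometer, reports blocked A3G degradation. Cells plated at 700/well overnight at 37 deg C before compound addition, then a further overnight compound incubation at 37 deg C.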

Sequence of Phosphoglycerate kinase, glycosomal (Trypanosoma brucei brucei) (P07378 whole entry, looked up): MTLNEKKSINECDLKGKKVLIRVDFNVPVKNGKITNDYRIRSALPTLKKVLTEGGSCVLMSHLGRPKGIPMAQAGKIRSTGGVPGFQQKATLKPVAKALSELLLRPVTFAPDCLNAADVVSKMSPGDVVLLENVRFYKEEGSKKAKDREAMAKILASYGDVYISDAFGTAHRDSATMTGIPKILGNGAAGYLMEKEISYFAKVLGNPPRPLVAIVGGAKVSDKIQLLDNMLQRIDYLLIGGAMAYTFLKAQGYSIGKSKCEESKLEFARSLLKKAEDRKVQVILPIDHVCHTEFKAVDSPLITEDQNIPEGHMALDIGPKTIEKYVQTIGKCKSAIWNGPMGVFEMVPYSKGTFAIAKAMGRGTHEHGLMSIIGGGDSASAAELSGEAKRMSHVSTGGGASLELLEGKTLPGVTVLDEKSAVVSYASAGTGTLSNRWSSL
Sequence of D(1A) dopamine receptor (Homo sapiens) (P21728 whole entry, looked up): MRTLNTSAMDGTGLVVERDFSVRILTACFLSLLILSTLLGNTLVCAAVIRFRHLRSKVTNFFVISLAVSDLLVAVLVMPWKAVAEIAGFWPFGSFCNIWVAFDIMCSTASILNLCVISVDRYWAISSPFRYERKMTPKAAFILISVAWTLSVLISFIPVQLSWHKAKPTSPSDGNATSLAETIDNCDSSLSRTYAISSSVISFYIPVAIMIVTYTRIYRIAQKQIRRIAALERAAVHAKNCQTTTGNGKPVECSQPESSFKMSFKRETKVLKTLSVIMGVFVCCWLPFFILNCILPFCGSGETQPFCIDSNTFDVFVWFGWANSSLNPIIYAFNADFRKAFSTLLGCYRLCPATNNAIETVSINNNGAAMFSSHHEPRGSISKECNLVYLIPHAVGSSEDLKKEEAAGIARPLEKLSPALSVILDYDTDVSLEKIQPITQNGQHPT
Sequence of ATPase family AAA domain-containing protein 5 (Homo sapiens) (Q96QE3 whole entry, looked up, the tested form may be a part): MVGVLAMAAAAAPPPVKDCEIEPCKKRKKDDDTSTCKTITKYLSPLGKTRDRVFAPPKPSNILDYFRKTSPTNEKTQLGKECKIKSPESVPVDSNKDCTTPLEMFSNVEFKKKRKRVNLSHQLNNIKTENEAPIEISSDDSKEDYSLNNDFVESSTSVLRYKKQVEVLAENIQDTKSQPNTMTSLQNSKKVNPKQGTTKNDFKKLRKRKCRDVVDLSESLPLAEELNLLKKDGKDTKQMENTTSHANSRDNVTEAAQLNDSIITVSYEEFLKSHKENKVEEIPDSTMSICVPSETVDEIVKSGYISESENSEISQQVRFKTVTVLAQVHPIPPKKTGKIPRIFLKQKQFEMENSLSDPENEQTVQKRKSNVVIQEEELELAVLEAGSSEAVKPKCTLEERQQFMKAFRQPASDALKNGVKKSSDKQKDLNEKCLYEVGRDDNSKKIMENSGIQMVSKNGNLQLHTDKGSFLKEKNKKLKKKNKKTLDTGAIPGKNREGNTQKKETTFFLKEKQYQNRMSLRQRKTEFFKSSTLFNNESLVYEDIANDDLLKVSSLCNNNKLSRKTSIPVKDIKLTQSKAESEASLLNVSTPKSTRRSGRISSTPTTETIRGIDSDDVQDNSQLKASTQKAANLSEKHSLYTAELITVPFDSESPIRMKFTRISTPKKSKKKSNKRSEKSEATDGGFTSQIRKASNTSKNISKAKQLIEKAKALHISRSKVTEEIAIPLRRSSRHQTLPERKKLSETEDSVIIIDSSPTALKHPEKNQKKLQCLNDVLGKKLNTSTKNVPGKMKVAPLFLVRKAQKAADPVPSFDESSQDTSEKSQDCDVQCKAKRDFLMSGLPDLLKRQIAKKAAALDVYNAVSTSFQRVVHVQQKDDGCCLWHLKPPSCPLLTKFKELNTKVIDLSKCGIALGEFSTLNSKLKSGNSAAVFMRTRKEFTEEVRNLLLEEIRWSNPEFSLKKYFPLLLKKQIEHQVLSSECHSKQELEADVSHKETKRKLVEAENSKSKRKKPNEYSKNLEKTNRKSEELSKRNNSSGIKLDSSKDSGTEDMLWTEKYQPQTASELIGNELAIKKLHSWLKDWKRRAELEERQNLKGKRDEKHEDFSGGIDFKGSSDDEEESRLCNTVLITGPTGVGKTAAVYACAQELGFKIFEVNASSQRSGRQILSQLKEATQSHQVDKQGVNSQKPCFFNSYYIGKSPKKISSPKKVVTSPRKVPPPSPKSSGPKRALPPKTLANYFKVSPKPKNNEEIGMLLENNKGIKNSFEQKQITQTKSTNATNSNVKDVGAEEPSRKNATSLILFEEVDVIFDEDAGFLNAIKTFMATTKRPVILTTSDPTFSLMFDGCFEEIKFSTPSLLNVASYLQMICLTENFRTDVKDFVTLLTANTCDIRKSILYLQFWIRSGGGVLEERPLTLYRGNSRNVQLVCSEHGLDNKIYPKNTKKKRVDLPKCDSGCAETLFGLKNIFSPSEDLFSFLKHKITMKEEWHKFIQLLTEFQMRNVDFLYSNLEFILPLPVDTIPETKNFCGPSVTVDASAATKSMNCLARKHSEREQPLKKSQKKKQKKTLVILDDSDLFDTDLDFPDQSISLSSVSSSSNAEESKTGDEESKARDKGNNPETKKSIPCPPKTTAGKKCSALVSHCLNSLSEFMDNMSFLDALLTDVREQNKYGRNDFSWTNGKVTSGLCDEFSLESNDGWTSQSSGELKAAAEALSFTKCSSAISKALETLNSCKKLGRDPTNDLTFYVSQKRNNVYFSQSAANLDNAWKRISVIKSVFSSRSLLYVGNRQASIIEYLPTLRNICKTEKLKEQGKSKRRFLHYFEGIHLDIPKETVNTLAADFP
Sequence of ATP-dependent 6-phosphofructokinase (Trypanosoma brucei brucei) (O15648 whole entry, looked up): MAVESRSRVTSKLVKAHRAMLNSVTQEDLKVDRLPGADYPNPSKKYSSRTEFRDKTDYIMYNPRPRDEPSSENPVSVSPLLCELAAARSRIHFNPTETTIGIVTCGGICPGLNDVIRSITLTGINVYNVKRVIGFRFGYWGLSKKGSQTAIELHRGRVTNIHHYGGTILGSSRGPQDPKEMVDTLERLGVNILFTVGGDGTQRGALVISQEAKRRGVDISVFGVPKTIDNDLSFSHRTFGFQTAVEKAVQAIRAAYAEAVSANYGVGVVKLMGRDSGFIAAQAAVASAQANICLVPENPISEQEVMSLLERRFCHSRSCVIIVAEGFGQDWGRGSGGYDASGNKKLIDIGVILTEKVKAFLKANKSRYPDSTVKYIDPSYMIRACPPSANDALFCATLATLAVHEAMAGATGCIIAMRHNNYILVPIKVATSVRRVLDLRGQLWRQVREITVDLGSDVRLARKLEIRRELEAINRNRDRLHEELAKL
Sequence of Peptidyl-prolyl cis-trans isomerase NIMA-interacting 1 (Homo sapiens) (Q13526 whole entry, looked up): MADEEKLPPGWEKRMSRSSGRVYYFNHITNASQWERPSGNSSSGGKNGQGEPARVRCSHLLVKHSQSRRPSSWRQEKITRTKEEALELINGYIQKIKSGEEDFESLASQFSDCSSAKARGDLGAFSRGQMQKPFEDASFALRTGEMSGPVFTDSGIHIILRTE

Turning to `CCCCC/C=C\C/C=C\C/C=C\C/C=C\CCCC(=O)NCC(=O)O`, the result in [1], in assay [4], in [5], in assay [6], in assay [7] and in assay [8] was inactive. Moreover, the outcome in [9], in assay [10], in [12] and in assay [13] was inactive. Moreover, the Potency result in assay [2] is “inactive”. In addition, the results for the Potency in [3] and in assay [11] were 28.2 µM (active) and 18.9 µM (active), respectively. Further, in assay [6], the viability change worked out at 2.11%. Moreover, in assay [11], the activity change, negative = inhibition is -11.7% [at 11.4 µM] (inactive).

As for `CC(C)(C)NCC(O)c1cc(Cl)c(N)c(C(F)(F)F)c1` (centres undefined), in assay [14], the outcome was inactive. Further, in assay [11], the Potency entry is “inactive”.

With `CC(NC(C)(C)C)C(=O)c1cccc(Cl)c1` (centres undefined), the outcome in [1], in assay [4], in assay [5], in assay [6], in [7] and in assay [8] was inactive. In addition, the compound was called inactive in assay [9], in assay [16], in [17], in assay [10], in assay [12] and in assay [13]. The Potency entry in [2] and in [11] was “inactive” throughout. The activation in assay [15] was -0.188% (inactive). In addition, the viability change in [6] came out at 5.02%.

Turning to `O=C(CCCN1CCC2(CC1)C(=O)NCN2c1ccccc1)c1ccc(F)cc1`, the compound was called inactive in assay [18], in assay [4], in assay [7], in [8], in assay [9] and in assay [16]. Moreover, the call in assay [17], in assay [10], in [13] and in [19] was inactive. Moreover, in [2], the Potency is 12.6 µM (active). Moreover, in [11], the Potency entry was “inactive”.

Take `CCCCCCCCCC(=O)O[C@H]1CC[C@H]2[C@@H]3CCC4=CC(=O)CC[C@@H]4[C@H]3CC[C@]12C`: the call in assay [14] was inactive.

In the case of `O=c1[nH]oc2c1CCNC2`, the result in assay [1], in [18], in [4], in [5], in assay [6] and in [7] was inactive. The call in assay [9], in assay [16], in [17], in assay [10], in [12] and in assay [13] was inactive. For the same compound, in assay [19], the compound was classed as inactive. For the same compound, the Potency entry in [2] and in assay [11] was “inactive” each time. In addition, in [6], the viability change was -2.38%.

As to `c1ccc2c(c1)sc1ccccc12`, the call in [14] was inactive.

With `CC(C)(C)NCC(O)c1ccccc1Cl` (centres undefined), the outcome in [1], in assay [18], in [14], in [4], in assay [5] and in assay [6] was inactive. The call in assay [7], in assay [8], in [9], in assay [16], in assay [17] and in [10] was inactive. Further, the result in assay [12] and in assay [13] was inactive. For the same compound, the Potency result in assay [2] and in assay [11] was “inactive” each time. Besides, in [15], the activation is 0.312% (inactive). In assay [6], the viability change came out at 0.543%.

Regarding `CN1C[C@H](C(=O)N[C@]2(C)O[C@@]3(O)[C@@H]4CCCN4C(=O)[C@H](Cc4ccccc4)N3C2=O)C=C2c3cccc4[nH]cc(c34)C[C@H]21`, the call in assay [14] was inactive.

Turning to `O=C1c2ccccc2C(=O)c2ccccc21`, the compound was called inactive in [14]. Further, the Potency result in [11] is “inactive”.

`COP(=S)(OC)Oc1ccc(S(=O)(=O)N(C)C)cc1`: the call in assay [14] was inactive. In addition, in [11], the Potency result is “inactive”.

Take `CCC(C)(C)c1ccc(O)cc1`: the compound was classed as inactive in assay [14].

Turning to `COP(=S)(OC)Oc1ccc(SC)c(C)c1`, the result in assay [14] was inactive. Besides, the Potency entry in assay [11] was “inactive”.
